Results from PubChem BioAssay (Tox21).
Records with an inconclusive call do not appear. A call without a number means that no potency is given here. Unmarked numbers belong to inactive results. The source made the active and inactive calls. Calls follow the shape of the dose curve; as a rule, active = well fitted cell-killing curve with a large enough effect in the repeat runs; inconclusive = weak or mixed curves, or effect the other way; inactive = flat fitted curve, though single readings scatter.

Test: qHTS RealTime-Glo MT Cell Viability Assay in HEK293 cells - 0 hour (AID 1224880); also: top concentration of the series differs between compounds; nearly all actives have a fitted effect of over 45% in size
Details: RealTime-Glo luminescence; series mostly up to 76.8 µM
Excerpt: U.S. Tox21 Program National Center for Advancing Translational Sciences [NCATS] NIH Chemical Genomics Center [NCGC] U.S. Environmental Protection Agency [EPA] National Institutes of Environmental Health Sciences [NIEHS] National Toxicology Program [NTP] U.S. Food and Drug Administration [FDA] Tox21 Assay Overview: Measure of cell viability is critical in the cell-base assay. Analysis of cell viability is necessary for the characterization of cell responses to cytotoxic drugs and environmental stress. A RealTime-Glo MT Cell Viability Assay to monitor cell viability in real time of continues cell culture during 40 hours of compound treatment was used to screen Tox21 10K library compounds in Hek293 cells. The RealTime-Glo MT Cell Viability Assay is a nonlytic, homogeneous, bioluminescent method to measure cell viability in real time using a simple, plate-based method. The assay involves adding NanoLuc luciferase and a cell-permeant prosubstrate to cells in culture. Viable cells reduce the proprietary prosubstrate to generate a substrate for NanoLuc luciferase. This substrate diffuses from cells into the surrounding culture medium, where it is rapidly used by the NanoLuc Enzyme to produce a luminescent signal. The signal correlates with the number of viable cells, making the assay well suited for cytotoxicity studies.
Tox21 Assay Protocol Summary: The mixture of Hek293 cell suspension and reagents were dispensed at 600cells/6 ul/well in 1536-well tissue culture treated black solid bottom plates using a Multidrop dispenser. After the assay plates were incubated at a 37 C/5% CO2 incubator for 5 hours, 23 nL of compounds dissolved in DMSO, positive and negative controls was transferred to the assay plate by a pintool work station. The plates were incubated at 37 C for 40 hours. The luminescence intensity were measured at 0h, 8h, 16h, 24h, 32h and 40h time points using ViewLux plate reader during compound treatment.

SMILES	Potency	activity change, negative = cytotoxicity
CC(=O)CC(C)C	inactive	
NC(=O)c1ccc([N+](=O)[O-])cc1	inactive	
O=C(O)CCCc1ccccc1	inactive	
CCc1cccc2c(CCO)c[nH]c12	inactive	
CC(=O)N(CC(O)CO)c1c(I)c(C(=O)NCCO)c(I)c(C(=O)NCC(O)CO)c1I (stereo not given)	inactive	
O=C(CCCN1CCN(c2ccccn2)CC1)c1ccc(F)cc1	inactive	
NCCCNCCSP(=O)(O)O		-1.72% [at 6.97 µM]
CCOC(=O)c1c(C)n(C)c2ccc(O)cc12	inactive	
CCC(C)S (stereo not given)		2.99% [at 2.72 µM]
c1ccc(CC2=NCCN2)cc1	inactive	
Cc1c(NC(C)C)c(=O)n(-c2ccccc2)n1C	inactive	
C[C@H](NC(CCc1ccccc1)C(=O)O)C(=O)N1CCC[C@H]1C(=O)O (stereo not given in full)	inactive	
N[C@H](C(=O)O)c1ccc(O)cc1		-0.65% [at 15.8 µM]
O=c1cc(-c2ccccc2)oc2ccccc12	inactive	
CN1C(=O)N(C)C(O)C1O (stereo not given)	inactive	
C=CCS(=O)(=O)O	inactive	
FC1(F)C(F)(F)C(F)(F)C2(F)C(F)(F)C(F)(F)C(F)(F)C(F)(F)C2(F)C1(F)F (stereo not given)	inactive	
Cn1cc(S(C)=O)c(=O)c2ccc(F)cc21 (stereo not given)	inactive	
NC(=O)c1ccc(N)cc1	inactive	
COC(=O)NN	inactive	

SMILES	Potency	activity change, negative = cytotoxicity
CN1CCN(c2cc3c(cc2F)c(=O)c(C(=O)O)cn3-c2ccc(F)cc2)CC1	inactive	
CN(C)CCCSc1ccccc1NC(=O)/C=C/c1ccccc1	inactive	
CCOC(=O)[C@H](CCc1ccccc1)N[C@@H](C)C(=O)N1[C@H](C(=O)O)C[C@@H]2CCC[C@@H]21	inactive	
CC(=O)Nc1ccc(S(N)(=O)=O)cc1	inactive	
COCCCOCCCOC	inactive	
Brc1c(NC2=NCCN2)ccc2nccnc12	inactive	
N[C@H]1CN(c2c(F)cc3c(=O)c(C(=O)O)cn(C4C[C@H]4F)c3c2Cl)CC12CC2 (stereo not given in full)	inactive	
O=C1CCCC(=O)C1	inactive	
CN1CCCC1	inactive	
C1OCOCO1	inactive	
CC(C)(CC(=O)O)C(=O)O	inactive	
COC(=O)CC(C)=O	inactive	
COC(=O)[C@@H](N)Cc1ccc(O)c(O)c1	inactive	
CCC=O	inactive	
CC(C)(C)c1nnc(NS(=O)(=O)c2ccccc2)s1	inactive	
CC(=O)Nc1c(I)cc(I)c(C(=O)O)c1I	inactive	
C=COCC1CCC(CO)CC1 (stereo not given)	inactive	
CO[Si](CCCOCC1CO1)(OC)OC (stereo not given)	inactive	
OC1CCCCC1c1ccccc1 (stereo not given)	inactive	
C/C=C(\C)C#N	inactive	
